Screening data (PubChem BioAssay)
Hits are enriched below; roughly 19% of the tested compounds scored in any of these assays.
DT40 TDP1 CPT: qHTS for Inhibitors of human tyrosyl-DNA phosphodiesterase 1 (TDP1): qHTS in cells in presence of CPT. chicken DT40 Tdp1-/-;hTDP1 cells + 20 nM CPT, ATP luminescence, 48 h. Potency, µM (doses to about 46.2 µM), for the others: at the highest dose activity change, negative = growth inhibition, usual class: inhibitors. hit rate 12% among 420,000; further: potency means the concentration at half of the fitted maximal effect; nearly all actives have a fitted effect of over 55% in size
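Chicken DT40 Tdp1-/- cells complemented with human TDP1, 400 cells/well, exposed to compounds plus 20 nM camptothecin for at least 48 h at 37 C; viability read as ATP content by CellTiter-Glo luminescence.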
TDP1 cell noCPT: qHTS for Inhibitors of human tyrosyl-DNA phosphodiesterase 1 (TDP1): qHTS in cells in absence of CPT; Potency, µM (top dose mostly 46.2 µM), inactives show top-dose activity change, negative = growth inhibition, usual class: inhibitors; DT40 Tdp1-/- hTDP1 cells, no CPT, ATP luminescence, 48 h; hit rate 15% among 420,000; AID 686978, 2013; further: potency means the concentration at half of the fitted maximal effect; nearly all actives have a fitted effect of over 55% in size
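Chicken DT40 Tdp1-/- cells stably complemented with human TDP1 were seeded at 400 cells/well with DMSO in place of 20 nM camptothecin. After compound pinning, cells grew at least 48 hr at 37 °C; viability read by CellTiter-Glo luminescence.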
Giardia kill: Small Molecules that selectively kill Giardia lamblia: qHTS. Giardia lamblia trophozoite viability. activity change, % at 7.66 µM, hits read low. hit rate 0.15% among 340,000; in the data active means activity change below about -80%; inconclusive means between about -30% and that limit;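 further: parasites exposed to compound for two days anaerobically before the ATP read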
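Media and compound were dispensed first, then trophozoites at 100 cells/well; plates sat 48 hrs at 37 deg C without oxygen before ATP luminescence reagent was added and read after 15-30 min at room temperature.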
IL-1B inflam inh: qHTS for Inhibitors of Inflammasome Signaling: IL-1-beta AlphaLISA Primary Screen; activity change, % at 57.5 µM; hit rate 4.7% among 360,000; THP-1 LPS/ATP IL-1B secretion, AlphaLISA, 16 h; active compounds read low; in the data active means activity change below about -50%; inconclusive means mostly about -30% to -49%
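Secreted IL-1B measured by AlphaLISA bead assay after 16 h compound exposure of THP-1 cells; compounds (final up to 57.5 uM) added 1 h before LPS (250 ng/mL) and ATP (1.25 mM) stimulation; lower signal means less secretion.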
ELG1 repair inh: qHTS screen for small molecules that inhibit ELG1-dependent DNA repair in human embryonic kidney (HEK293T) cells expressing luciferase-tagged ELG1; hit rate 2.3% among 330,000; HEK293T ELG1-luciferase reporter, luminescence, 16 h; DNA damage induced by 5-fluorouridine; AID 504467, 2011; Potency, µM (doses to about 46.1 µM), for inactives: top-dose activity change, negative = inhibition, most hits filed as inhibitors; further: potency means the concentration at half of the fitted maximal effect; nearly all actives have a fitted effect of over 55% in size
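5-Fluorouridine DNA damage + compound/DMSO, 2,000 cells/well, 16 h, 37 °C/5% CO2. ONE-Glo, 30 min RT, luminescence. Readout = decrease in reporter signal.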
TDP1 block: qHTS Assay for Inhibitors of Tyrosyl-DNA Phosphodiesterase (TDP1); hit rate 0.28% among 350,000; Potency, µM (highest dose often 130 µM), inactives show at the top dose activity change, negative = inhibition, most hits filed as inhibitors; recombinant TDP1, AlphaScreen DNA substrate cleavage; further: potency means the concentration at half of the fitted maximal effect; nearly all actives have a fitted effect of over 40% in size
Target sequence (Q9NUW8 whole entry, looked up): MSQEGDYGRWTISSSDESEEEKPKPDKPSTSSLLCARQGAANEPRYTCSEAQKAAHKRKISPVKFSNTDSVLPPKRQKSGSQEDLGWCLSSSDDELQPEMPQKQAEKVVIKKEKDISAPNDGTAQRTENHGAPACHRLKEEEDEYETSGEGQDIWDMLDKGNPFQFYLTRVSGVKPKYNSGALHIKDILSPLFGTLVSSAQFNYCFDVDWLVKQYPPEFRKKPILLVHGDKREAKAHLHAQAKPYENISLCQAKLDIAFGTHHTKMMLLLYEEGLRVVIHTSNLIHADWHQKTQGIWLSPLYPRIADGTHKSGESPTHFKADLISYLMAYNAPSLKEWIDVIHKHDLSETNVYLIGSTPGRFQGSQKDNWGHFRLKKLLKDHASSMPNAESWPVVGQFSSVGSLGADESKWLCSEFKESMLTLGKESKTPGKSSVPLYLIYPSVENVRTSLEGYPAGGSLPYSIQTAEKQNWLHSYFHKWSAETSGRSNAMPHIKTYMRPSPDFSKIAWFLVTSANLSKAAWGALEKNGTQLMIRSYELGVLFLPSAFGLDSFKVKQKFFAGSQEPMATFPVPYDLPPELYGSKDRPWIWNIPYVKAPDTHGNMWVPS
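AlphaScreen read-out: signal falls as enzyme removes the 3' tyrosine-FITC from a 5'-biotinylated DNA oligo (15 nM, 5 min, RT). Enzyme was E. coli-made recombinant Tdp1 at 1 nM, exposed to compound for 15 min beforehand; beads 10 ug/ml, 10 min.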
Starred values were filed as active, the others as inactive; ? = inconclusive; . = not tested or not shown; [ ] = dose if it differs, or a comment. Unless noted, the call rests on the fitted dose curve; in most records, active means well fitted curve in the direction sought with a large enough effect; inconclusive means small, poorly fitted or top-dose-only effect, or another doubt; inactive means no such curve, though single readings can be large; an effect the other way counts as inactive or inconclusive. On the % scale 0 is the no-effect control and ±100 the full control effect.

SMILES	DT40 TDP1 CPT	TDP1 cell noCPT	Giardia kill	IL-1B inflam inh	ELG1 repair inh	TDP1 block
CCN(c1ccc(OC)cc1)S(=O)(=O)c1ccc(-c2cc(C)no2)s1	-95.2%	14.6µM*	17.8	11.8	-28.6%	-2.5%
COc1ccc(NC(=O)CSc2nc3ccc(OC)cc3[nH]2)cc1	-6.7%	-4.3%	-0.8	0.0	-1.4%	.
CC(C)COP(=O)(OCC(C)C)C(Nc1ccccc1)c1ccc(F)cc1 (stereo unspecified)	?	?	-0.2	?	?	-8.9%
COc1ccc(S(=O)(=O)NC2CCSc3ccccc32)cc1OC (stereo unspecified)	-1.8%	-6.2%	-25.7	24.2	-3.1%	-1.9%
CCSc1nnc(NC(=O)C2CC(=O)N(Cc3ccc(C)cc3)C2)s1 (stereo unspecified)	-16.2%	-24.6%	-1.3	33.7	-10.3%	1.3%
C/C(=N\NC(=O)c1c(-c2ccccc2Cl)noc1C)c1cccc(NC(=O)C(C)C)c1	?	23.1µM*	15.3	-13.4	?	2.6%
O=C(NCc1ccccc1Cl)c1cnc2n(c1=O)CCS2	-4.6%	-4.4%	?	-1.5	10.0%	-2.0%
O=C(NCCCc1nc2ccccc2n1Cc1ccc(Cl)cc1Cl)c1ccco1	23.1µM*	?	.	.	.	2.5%
Cc1cc(C)c2ccc(/C=N/O)nc2c1O	-20.6%	-28.6%	6.2	8.9	5.7%	.
CC1CCN(C(C(=O)NC2CCCCC2)c2cc3c(cc2[N+](=O)[O-])OCO3)CC1 (stereo unspecified)	3.7%	1.1%	-12.3	-4.4	?	2.6%
O=c1c(O)c(-c2ccc(O)cc2)oc2ccc(O)cc12	13.3µM*	13.3µM*	.	.	.	10.7%
C[C@]1(C(=O)NCCCNc2ncc(C(F)(F)F)cc2Cl)C=C[C@@H](Cc2ccccc2)N1C(=O)c1ccccc1	?	25.9µM*	10.1	?	-0.5%	0.0%
COc1cccc(CCNC(=O)c2c(O)nc3ccccn3c2=O)c1	23.1µM*	20.6µM*	.	.	.	0.0%
Cc1cccc(NC(=O)CSc2nc3ccc(NC(=O)c4ccccc4)cc3s2)c1	8.2µM*	6.51µM*	.	.	.	6.8%
CC1CCCN(C(=O)CSc2nnc(-c3cccnc3)n2C2CCCCC2)C1 (stereo unspecified)	-24.4%	-17.1%	-4.6	-0.9	-13.8%	-2.1%
O=C(Cc1ccc(F)cc1)Nc1ccccc1N1CCCC1	?	?	-14.9	0.0	0.8%	8.0%
O=C(CCN1C(=O)/C(=C\c2cccc(Br)c2)SC1=S)N1CCOCC1	6.51µM*	6.51µM*	2.1	?	0.2%	3.9%
COc1ccc(Cl)cc1NC(=O)CN1CCC(NC(=O)C2CC2)CC1	23.1µM*	?	-10.2	20.4	9.2µM*	5.7%
CCOc1ccc(CNc2nnnn2C)cc1	4.8%	-3.6%	-12.2	7.5	21.1%	.
COc1ccccc1N1CCN(C(=O)CSc2nnc(NC(=O)C(C)C)s2)CC1	?	?	-15.8	-14.0	-5.4%	6.0%
Cn1cc([N+](=O)[O-])c(C(=O)N(Cc2ccccc2)Cc2ccccc2)n1	?	25.9µM*	3.9	10.0	5.3%	5.8%
CC1=CC(C)(C)[N+](C)(C)c2ccc(C)cc21	?	18.4µM*	-10.3	40.9	-7.8%	2.4%
CCNc1nc(NCC)nc(N/N=C/c2ccc(N(C)C)cc2)n1	?	?	-22.3	0.0	16.9%	5.1%
CCCCCCNC(=O)C(C#N)c1nc2ccccc2nc1N1CCOCC1 (stereo unspecified)	?	-15.8%	7.3	-2.5	-1.2%	1.0%
CCc1cc(C(=O)NNC(=O)CCN2CCN(c3ccccc3)CC2)sc1C	5.7%	14.6%	-2.9	-4.4	0.2%	3.5%
SMILES	DT40 TDP1 CPT	TDP1 cell noCPT	Giardia kill	IL-1B inflam inh	ELG1 repair inh	TDP1 block
Cc1ccc(-n2c(SCC(=O)NC3CCS(=O)(=O)C3)nc3ccccc3c2=O)c(C)c1 (stereo unspecified)	?	16.4µM*	.	0.1	.	.
Cc1ncoc1C(=O)N1CCCC(C(=O)c2ccc(-c3ccccc3)c(F)c2)C1 (stereo unspecified)	?	?	-19.8	-8.9	?	-2.7%
O=C(NCc1ccccc1Cl)c1ccccc1NC(=O)c1nsc2ccccc12	?	16.4µM*	.	.	.	2.7%
COc1cc(C(=O)NCC(c2ccccc2)N(C)C)ccc1OCc1c(C)noc1C (stereo unspecified)	16.4µM*	?	27.7	5.2	15.2%	-0.4%
Cc1cc(=O)[nH]c(N/N=C/c2ccc(Cl)cc2Cl)n1	-5.2%	-7.4%	-0.4	-4.9	?	.
CC(=O)Nc1ccc(Nc2nc3ccccc3nc2NS(=O)(=O)c2ccc(Cl)c([N+](=O)[O-])c2)cc1	7.31µM*	5.8µM*	-15.2	-107.5*	.	.
COC(=O)C1=C(C)NC(=O)CC1c1ccccc1F (stereo unspecified)	1.4%	-6.2%	-7.7	9.0	-5.3%	0.0%
Fc1ccc(N=C2NN=C(c3cc(F)ccc3F)CS2)cc1	?	14.6µM*	-0.4	-95.6*	?	5.4%
CCOC(=O)CNC(c1ccccc1)c1cc(Br)ccc1NC(=O)OCC (stereo unspecified)	?	?	-22.2	-4.5	-19.9%	4.8%
CC(=O)Nc1ccccc1Oc1ccccc1	-2.9%	16.8%	-13.5	-20.6	-1.4%	-2.5%
Cc1c(Cl)cccc1NC(=O)Cn1nc(C(F)(F)F)c2c1CCC2	-25.5%	-4.1%	.	.	.	0.0%
C[C@@H](c1ccccc1)N1C(=O)[C@H]2[C@H]3[C@H](O)[C@H](O)C/C(=N/OCc4ccccc4)[C@@H]3CC[C@@H]2C1=O	.	.	.	.	.	1.6%[21 µM]
CC(C)CCSc1nc(N)c(C#N)cc1C#N	?	18.4µM*	-16.5	?	?	-6.9%
